Each structure is given as a SMILES string. Where “and” joins values, the source holds several entries; their conditions need not be identical. Identical values can stand only once. More than one record can exist for a structure, and the calls need not agree. Calls of active or inactive are those of the source. The calls were made as follows: active = hit-call score of the fitted dose curve at least 0.9, where 1 is the maximum; inactive = score below 0.9.

What is called AC50 is the concentration giving half of the maximal activity seen.

Test [1] deals with Paired box protein Pax-6 (Homo sapiens) (UniProt P26367). The experiment in a line: ATG_Pax6_CIS: Attagene CIS-FACTORIAL HepG2 Assay for human Paired Box 6 (PAX6) (AID 2282956). The following applies: HepG2 CIS-FACTORIAL PAX6 reporter transcription, RNA readout; actives raise or lower the signal. Put shortly: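 DMSO-referenced bidirectional fits of reporter mRNA fluorescence; HepG2 with transient cis-promoter MRTUs, 24 h post-dose, RT-PCR plus capillary electrophoresis detection.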
Chain of Paired box protein Pax-6 (Homo sapiens) (P26367 whole entry, looked up): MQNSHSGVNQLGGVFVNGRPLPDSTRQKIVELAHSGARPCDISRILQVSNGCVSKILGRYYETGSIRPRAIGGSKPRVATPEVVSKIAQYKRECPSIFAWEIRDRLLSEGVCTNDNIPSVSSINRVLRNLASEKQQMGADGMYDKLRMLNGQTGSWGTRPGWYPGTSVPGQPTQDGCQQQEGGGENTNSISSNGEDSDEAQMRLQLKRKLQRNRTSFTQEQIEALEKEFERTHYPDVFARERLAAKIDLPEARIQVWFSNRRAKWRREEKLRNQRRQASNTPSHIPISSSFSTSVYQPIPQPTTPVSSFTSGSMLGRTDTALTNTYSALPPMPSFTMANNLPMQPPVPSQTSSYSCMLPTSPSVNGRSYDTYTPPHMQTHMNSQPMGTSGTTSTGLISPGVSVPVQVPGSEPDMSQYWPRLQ

The nature of test [2]: ATG_PXRE_CIS: Attagene CIS-FACTORIAL HepG2 Assay for human Pregnane X Receptor Element (PXRE) (AID 2282957). The following applies: HepG2 Attagene CIS-FACTORIAL PXRE reporter, mRNA; actives raise or lower the signal. In outline:
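Using HepG2 transfected with multiple reporter transcription units, endogenous factor-driven transcription was scored as reporter mRNA after 24 h exposure.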

A short description of test [3]: ATG_PPRE_CIS: Attagene CIS-FACTORIAL HepG2 Assay for human Peroxisome Proliferator-activated Response Element (PPRE) (AID 2282958). The following applies: HepG2 PPRE cis-element reporter, Attagene transcription factor profiling; actives raise or lower the signal. Put shortly:
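DMSO served as negative control and baseline for bidirectional curve fitting. Signal came from PPRE-regulated reporter mRNA in HepG2 cells, measured 24 h post-dosing by RT-PCR, 6-FAM primer extension and capillary electrophoresis.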

The nature of test [4]: ATG_RORE_CIS: Attagene CIS-FACTORIAL HepG2 Assay for human RAR-related Orphan Receptor Element (RORE) (AID 2282959). The following applies: HepG2 Attagene cis-factorial RORE reporter, mRNA; actives raise or lower the signal. Put shortly: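 Transfect HepG2 with MRTUs; treat 24 h; extract RNA; RT with oligo(dT); PCR with reporter-specific primers; 6-FAM primer extension; HpaI digest 2 h at 37 C; capillary electrophoresis. Fit vs DMSO, bidirectional.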

Test [5] is described as follows: ATG_Sox_CIS: Attagene CIS-FACTORIAL HepG2 Assay for human SRY-box transcription factor (SOX) (AID 2282960). The following applies: HepG2 Attagene cis-factorial SOX reporter, mRNA; actives raise or lower the signal. Put shortly:
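Fluorescence-labelled cDNA fragments from reporter transcripts, sized by CE, give the signal. Cells: HepG2, transiently transfected with cis-regulated reporter units. Exposure 24 h; DMSO negative control; bidirectional curve fitting.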

Test [6] deals with Transcription factor Sp1 (Homo sapiens) (UniProt P08047). In words: ATG_Sp1_CIS: Attagene CIS-FACTORIAL HepG2 Assay for human Specificity Protein 1 (Sp1) (AID 2282961). The following applies: HepG2 Sp1 cis-reporter transcription, actives raise or lower the signal. In outline:
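Chemicals are dosed onto HepG2 cells transfected with multiple cis-promoter reporter constructs, and after 24 h reporter RNA is reverse-transcribed, PCR-amplified and resolved by capillary electrophoresis for fluorescence quantitation; activity is scored up or down against DMSO.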

Test [7] is described as follows: ATG_SREBP_CIS: Attagene CIS-FACTORIAL HepG2 Assay for human Sterol Regulatory Element Binding (SREBP) (AID 2282962). The following applies: HepG2 Attagene cis-factorial SREBP reporter, mRNA; actives raise or lower the signal. In outline: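 In this cis-format assay, HepG2 liver cells express reporters controlled by promoter elements responsive to native transcription factors. Exposure lasts 24 h; reporter mRNA fluorescence from capillary electrophoresis gives the signal, fitted bidirectionally against DMSO.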

The target of test [8] is Signal transducer and activator of transcription 3 (Homo sapiens) (UniProt P40763). In words: ATG_STAT3_CIS: Attagene CIS-FACTORIAL HepG2 Assay for human Signal Transducer and Activator of Transcription 3 (STAT3) (AID 2282963). The following applies: HepG2, Attagene cis-factorial STAT3 reporter transcription; actives raise or lower the signal. Put shortly: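 Readout is reporter transcript quantified by RT-PCR and capillary electrophoresis, with 6-FAM primer extension and HpaI digestion. Total RNA is taken 24 h after dosing transiently transfected HepG2 carrying cis-regulated reporter units. Bidirectional fit against DMSO.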
Chain of Signal transducer and activator of transcription 3 (Homo sapiens) (P40763 whole entry, looked up): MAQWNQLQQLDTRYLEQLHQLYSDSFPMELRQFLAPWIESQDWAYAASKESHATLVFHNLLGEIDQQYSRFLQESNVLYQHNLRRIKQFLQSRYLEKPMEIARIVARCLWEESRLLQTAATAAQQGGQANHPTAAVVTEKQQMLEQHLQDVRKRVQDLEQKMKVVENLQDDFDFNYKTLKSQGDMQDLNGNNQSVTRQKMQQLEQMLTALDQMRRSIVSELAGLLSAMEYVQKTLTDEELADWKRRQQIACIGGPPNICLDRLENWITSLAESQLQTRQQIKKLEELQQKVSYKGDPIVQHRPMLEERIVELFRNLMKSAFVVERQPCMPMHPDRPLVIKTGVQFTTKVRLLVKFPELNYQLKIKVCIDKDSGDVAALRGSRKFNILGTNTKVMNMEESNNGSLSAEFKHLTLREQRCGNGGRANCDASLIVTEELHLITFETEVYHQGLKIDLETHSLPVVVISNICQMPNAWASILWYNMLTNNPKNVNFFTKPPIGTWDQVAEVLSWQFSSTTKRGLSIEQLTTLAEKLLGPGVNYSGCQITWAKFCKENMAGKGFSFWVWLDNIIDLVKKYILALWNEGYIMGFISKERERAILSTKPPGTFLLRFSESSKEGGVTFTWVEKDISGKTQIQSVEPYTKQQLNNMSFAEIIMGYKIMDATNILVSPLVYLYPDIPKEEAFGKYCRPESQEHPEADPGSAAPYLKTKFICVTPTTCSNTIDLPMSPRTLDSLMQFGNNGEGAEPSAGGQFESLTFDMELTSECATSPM

A short description of test [9]: ATG_TA_CIS: Attagene CIS-FACTORIAL HepG2 Assay for human TA Basal Promoter (AID 2282964). The following applies: HepG2 Attagene CIS-factorial TA basal promoter reporter; actives raise or lower the signal. Put shortly: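 Read-out: fluorescent reporter-transcript fragments resolved by capillary electrophoresis after RT-PCR and HpaI digestion. Source: HepG2 cells carrying transiently transfected multi-reporter cis constructs, treated 24 h. Endpoint fitted bidirectionally relative to DMSO.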

Test [10] is described as follows: ATG_TCF_b_cat_CIS: Attagene CIS-FACTORIAL HepG2 Assay for human T-Cell-Factor with beta-catenin (TCF/b-cat) (AID 2282965). The following applies: HepG2 TCF/beta-catenin cis-reporter transcription, actives raise or lower the signal. Put shortly:
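Measured: reporter mRNA in HepG2 transiently transfected with cis-promoter reporter units, 24 h after chemical addition. Fitting was bidirectional, DMSO as negative control.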

Chain of Transcription factor Sp1 (Homo sapiens) (P08047 whole entry, looked up): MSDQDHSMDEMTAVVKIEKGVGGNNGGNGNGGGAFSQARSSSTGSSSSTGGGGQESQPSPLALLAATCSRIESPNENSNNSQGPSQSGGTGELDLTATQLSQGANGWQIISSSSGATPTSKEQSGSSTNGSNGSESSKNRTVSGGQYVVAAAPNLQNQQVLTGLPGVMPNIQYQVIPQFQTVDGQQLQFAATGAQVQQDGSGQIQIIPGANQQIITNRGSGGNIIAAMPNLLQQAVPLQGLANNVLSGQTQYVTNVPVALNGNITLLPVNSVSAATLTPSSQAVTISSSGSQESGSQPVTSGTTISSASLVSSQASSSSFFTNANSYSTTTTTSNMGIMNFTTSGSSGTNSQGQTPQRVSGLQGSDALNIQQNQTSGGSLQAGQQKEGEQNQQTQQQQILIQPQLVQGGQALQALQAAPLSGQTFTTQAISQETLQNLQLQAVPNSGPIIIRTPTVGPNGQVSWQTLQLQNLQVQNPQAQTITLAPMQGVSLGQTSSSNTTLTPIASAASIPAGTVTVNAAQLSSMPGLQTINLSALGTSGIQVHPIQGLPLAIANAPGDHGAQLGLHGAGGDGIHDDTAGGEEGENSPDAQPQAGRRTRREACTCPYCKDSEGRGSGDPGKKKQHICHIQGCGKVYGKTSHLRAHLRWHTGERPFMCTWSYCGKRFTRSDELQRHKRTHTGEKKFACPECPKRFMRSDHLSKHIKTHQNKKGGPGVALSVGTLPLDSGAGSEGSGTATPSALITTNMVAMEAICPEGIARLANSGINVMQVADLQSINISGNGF

Regarding `COP(=O)(OC)OC`, the molecule was called inactive in test [1], in test [3], in [4], in test [5], in test [6] and in test [7]. Also, the call in [8], in test [9] and in test [10] was inactive. Moreover, the half-maximal activity concentration (AC50) in test [2] was 32.7 µM (active).
As for `COc1ccc(OC)c(C=O)c1`, the molecule was classed as inactive in test [1], in [3], in test [4], in test [5], in test [6] and in test [7]. Also, the result in test [8], in [9] and in [10] was inactive. The AC50 in [2] is 16.9 µM (active).
Consider `O=P(O)(O)CN(CP(=O)(O)O)CP(=O)(O)O`, for which the molecule was classed as inactive in [1], in [2], in [3], in test [4], in test [5] and in [6]. Further, the outcome in [7], in [8], in test [9] and in test [10] was inactive.
Regarding `Nc1ccc(N=Nc2ccc(-c3ccc(N=Nc4c(S(=O)(=O)O)cc5cc(S(=O)(=O)O)c(N=Nc6ccccc6)c(O)c5c4N)cc3)cc2)c(N)c1`, the outcome in test [1], in [2], in [3], in test [4], in [5] and in test [6] was inactive. The molecule was classed as inactive in test [7], in test [8], in test [9] and in [10].
With `O=C(c1ccccc1)C(Cl)Cl`, the AC50 in test [1] was 26.8 µM (active); in [5], 25.7 µM (active); in test [6], 25.2 µM (active); in test [7], 26.4 µM (active); in test [10] it was 25 µM (active). Further, the outcome in test [2], in test [3], in test [4], in test [8] and in test [9] was inactive.
Regarding `CC(C)(OO)c1ccccc1`, the outcome in test [1], in test [2], in test [3], in test [4], in [5] and in test [6] was inactive. Further, the outcome in [7], in test [8], in test [9] and in test [10] was inactive.
For the molecule `Cc1cc(Cl)ccc1O[C@H](C)C(=O)O`, the molecule was classed as inactive in test [1], in test [2], in test [4], in test [5], in test [6] and in test [7]. The call in test [9] and in test [10] was inactive. The AC50 in test [3] was 28.7 µM (active); in test [8], 100 µM (active).
On to `BrCCBr`, for which the molecule was called inactive in test [1], in [2], in [3], in [4], in [5] and in test [6]. Also, the molecule was classed as inactive in test [7], in test [8], in test [9] and in [10].
As for `C[C@]12CC[C@H](O)CC1=CC[C@@H]1[C@@H]2CC[C@]2(C)C(=O)CC[C@@H]12`, the molecule was classed as inactive in [1], in test [3], in test [4], in test [5], in [6] and in test [7]. Also, the molecule was called inactive in [8], in [9] and in test [10]. The AC50 in test [2] was 27.3 µM (active).
As for `CCOP(=S)(OCC)SCSP(=S)(OCC)OCC`, the molecule was classed as inactive in test [1], in test [3], in test [4], in [5], in test [6] and in test [7]. Further, the molecule was called inactive in test [8], in test [9] and in [10]. Further, the AC50 in test [2] is 0.192 µM (active).
As to `Nc1cccc(Cl)c1`, the outcome in test [1], in test [2], in test [3], in test [4], in test [5] and in test [6] was inactive. Further, the outcome in test [7], in test [8], in test [9] and in test [10] was inactive.
On to `CCCCC(CC)CO[N+](=O)[O-]` (stereo not drawn), for which the result in test [1], in test [2], in test [3], in [5], in test [6] and in test [7] was inactive. Also, the outcome in [8], in test [9] and in test [10] was inactive. The AC50 in test [4] was 99.5 µM (active).
Consider `CCOP(=S)(OCC)SCCS(=O)(=O)CC`, for which the molecule was called inactive in test [1], in [3], in test [4], in [5], in test [6] and in [7]. Further, the outcome in [8], in test [9] and in test [10] was inactive. Further, in test [2], the AC50 was 11.5 µM (active).
For `O=C(CCl)CCl`, the AC50 in test [1] was 41.3 µM (active); in test [2] it was 49.3 µM (active); in test [6], 33.4 µM (active); in test [7] it was 46 µM (active); in test [10] it was 23.4 µM (active). Moreover, the call in test [3], in test [4], in test [5], in test [8] and in test [9] was inactive.
Regarding `COP(=S)(OC)Oc1ccc(Sc2ccc(OP(=S)(OC)OC)cc2)cc1`, the figures for the AC50 in test [1], in [2] and in test [4] were 49.2 µM (active), 2.83 µM (active) and 37.2 µM (active), respectively. For the same molecule, the molecule was classed as inactive in test [3], in test [5], in [6], in test [7], in test [8] and in [9]. Also, in test [10], the call was inactive.
Take `O=C1C2(Cl)C3(Cl)C4(Cl)C(Cl)(Cl)C5(Cl)C3(Cl)C1(Cl)C5(Cl)C24Cl` (stereo not drawn): the AC50 is 15.7 µM (active) in test [1]; 14 µM (active) in test [3]; 5.49 µM (active) and 15.5 µM (active) in test [5]; 5.85 µM (active) in test [6]; 5.58 µM (active) in test [8]; 17.7 µM (active) in test [10]. The outcome in [1], in test [3], in test [4], in [5], in test [6] and in test [7] was inactive. For the same molecule, the molecule was called inactive in test [8], in test [9] and in test [10].
For the molecule `C[C@H]1O[C@@H](O[C@H]2[C@@H](O)C[C@H](O[C@H]3[C@@H](O)C[C@H](O[C@H]4CC[C@@]5(C)[C@H](CC[C@@H]6[C@@H]5CC[C@]5(C)[C@@H](C7=CC(=O)OC7)CC[C@]65O)C4)O[C@@H]3C)O[C@@H]2C)C[C@H](O)[C@@H]1O`, the call in test [1], in test [3], in test [4], in [5], in test [9] and in test [10] was inactive. Besides, the AC50 was 0.0564 µM (active) in test [2], 3.3 µM (active) in [6], 7.83 µM (active) in test [7] and 0.196 µM (active) in test [8].
For the molecule `Nc1ccc(Cl)cc1C(=O)c1ccccc1`, the AC50 in test [1] is 29.6 µM (active); in test [2], 6.6 µM (active); in test [4] it was 15 µM (active); in test [9], 21.8 µM (active); in test [10], 39.6 µM (active). Besides, the call in [3], in [5], in test [6], in test [7] and in test [8] was inactive.
On to `COc1cccc(C=O)c1`, for which the molecule was called inactive in test [1], in test [2], in test [3], in [4], in test [6] and in [7]. For the same molecule, the molecule was called inactive in [8], in test [9] and in test [10].
Take `C(=NC1CCCCC1)=NC1CCCCC1`: the molecule was classed as inactive in [1], in test [2], in test [5], in test [6], in [8] and in test [9]. In test [10], the molecule was classed as inactive. The AC50 in test [3] is 2.46 µM (active); in [4], 2.33 µM (active); in test [7], 17.2 µM (active).
`CC(=O)c1cc(C(C)(C)C)cc2c1CCC2(C)C`: the AC50 in test [1] is 26.9 µM (active); in test [2] it was 5.72 µM (active); in test [3], 29.4 µM (active); in [6], 69.3 µM (active); in test [7], 54.4 µM (active). In addition, the molecule was classed as inactive in [4], in [5], in [8], in test [9] and in test [10].
`COP(=O)(OC)O/C(=C\Cl)c1cc(Cl)c(Cl)cc1Cl`: the half-maximal activity concentration (AC50) is 35.2 µM (active) in test [1]; 1.4 µM (active) in test [2]; 154 µM (active) in [3]; 26.9 µM (active) in test [7]; 73.4 µM (active) in [9]; 34.9 µM (active) in test [10]. In addition, the call in [4], in test [6] and in test [8] was inactive.

The values above are taken from PubChem BioAssay (EPA / NIEHS).
